Calls of active or inactive are those of the source. The call rests on the fitted dose curve; in most records, active means well fitted curve in the direction sought with a large enough effect; inconclusive means small, poorly fitted or top-dose-only effect, or another doubt; inactive means no such curve, though single readings can be large or run the other way.

In PubChem BioAssay (NCATS) one finds outcome data, which are given here for 39 molecules.

The test deals with Alpha-galactosidase (Coffea arabica) (UniProt Q42656). As to the kind of experiment: Counterscreen for Glucocerebrosidase Inhibitors: qHTS Assay for Coffee Bean alpha-Galactosidase at pH 4.5 (AID 957). To be noted: purified coffee bean alpha-galactosidase, fluorogenic substrate; series mostly up to 76.9 µM. An excerpt: NIH Chemical Genomics Center [NCGC]
Sequence of Alpha-galactosidase (Coffea arabica) (Q42656 whole entry, looked up): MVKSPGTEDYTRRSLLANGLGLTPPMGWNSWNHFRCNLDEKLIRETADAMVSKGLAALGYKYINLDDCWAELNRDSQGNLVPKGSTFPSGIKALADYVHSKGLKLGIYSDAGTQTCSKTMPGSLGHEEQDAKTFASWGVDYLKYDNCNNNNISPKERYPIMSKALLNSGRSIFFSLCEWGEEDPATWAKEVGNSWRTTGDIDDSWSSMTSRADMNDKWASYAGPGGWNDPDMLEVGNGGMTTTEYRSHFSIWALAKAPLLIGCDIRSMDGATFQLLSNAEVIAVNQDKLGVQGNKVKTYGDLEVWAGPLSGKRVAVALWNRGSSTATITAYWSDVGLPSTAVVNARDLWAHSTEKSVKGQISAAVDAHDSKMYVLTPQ
NIH Molecular Libraries Screening Centers Network [MLSCN]
PI Name: Zheng, Wei [NIH]
Alpha-galactosidase is a homodimeric glycoprotein that hydrolyzes the terminal alpha-galactosyl moieties from glycolipids and glycoproteins. Deficiency of this enzyme results in Fabry Disease with progressive accumulation of globotriaosylceramide and other glycosphingolipids in vascular endothelial cells that causes renal failure, myocardial infarction and stroke, and premature death in patients. It has reported that the improper folding and trafficking of alpha-galactosidase resulted from the genetic mutations may account for a significant numbers of Fabry patients. […] We optimized this coffee bean alpha-galactosidase assay in 1536-well plate format as a counter-screen assay for identifying the selective small molecule inhibitors of other lysosomal enzymes.
NCGC Assay Protocol Summary:
This is a fluorogenic enzyme assay with 4-Methylumbelliferyl alpha-D-galactopyranoside as the substrate and green coffee bean […] (from Sigma-Aldrich) as the enzyme preparation. Upon the hydrolysis of this fluorogenic substrate, the resulting product, […]. 4-Methyllumbelliferone, can be excited at 365 nm and emits at 440 nm which can be detected by a standard fluorescence plate reader. Data were normalized to the controls for basal activity (without enzyme) and 100% activity (with enzyme). In the AC50 values were determined from concentration-response data modeled with the standard Hill equation.
Assay buffer: 50 mM citric acid, 0.005% Tween-20, pH 4.5. (pH 5.9 is an optimal condition for this enzyme assay. This assay in pH 4.5 is used for comparison the inhibitor activities with the human alpha-galactosidase assay)
1536-well assay protocol for the coffee bean alpha-galactosidase:
(1) Add 2 ul/well of enzyme (2 nM final)
(2) Add 23 nL compounds in DMSO solution. The final titration was 0.7 nM to 77 uM.
(3) Add 1 ul of substrate (80 uM final)
(4) Incubate at room temperature for 20 min.
(5) Add 2 ul stop solution (1M NaOH and 1M Glycine mixture, pH 10)
(6) Detect the assay plate in a ViewLux plate reader (PerkinElmer) with Ex=365 nm and Em=440nm.
Keywords: Alpha-galactosidase, Fabry Disease, pharmacological chaperone, chaperone therapy, high throughput screening, alpha-galactosidase inhibitor, MLSMR, MLSCN, NIH Roadmap, qHTS and NCGC
With `Oc1ccc2c3c1O[C@@H]1c4[nH]c5c(c4C[C@@]4(O)[C@@H](C2)N(CC2CC2)CC[C@]314)C[C@]1(O)[C@@H]2Cc3ccc(O)c4c3[C@@]1(CCN2CC1CC1)[C@H]5O4`, the molecule was called inactive.
As for `CCNC(=O)[C@@H]1O[C@@H](n2cnc3c(N)ncnc32)[C@@H](O)[C@H]1O`, the molecule was called inactive.
In the case of `NC(=O)CN1C[C@@H](O)CC1=O` it was “inactive”; in that of `COc1ccc2c(c1)[C@]13CCCC[C@@H]1[C@H](C2)NCC3`, “inactive”.
In the case of `CC(C)N[C@@H](C)Cc1ccc(I)cc1` it was “inactive”; in that of `CCN(CC)c1ncnc2c1ncn2[C@@H]1O[C@@H](COP(=O)(O)OP(=O)(O)C(Br)(Br)P(=O)(O)O)[C@H](O)[C@@H]1O`, “inactive”; in that of `C[Se]C[C@@H](N)C(=O)O`, “inactive”.
In the case of `N[C@H](Cc1ccc(N(CCCl)CCCl)cc1)C(=O)O` it was “inactive”; in that of `C[C@]12CC[C@H](O)C[C@@H]1CC[C@H]1[C@H]2CC[C@]2(C)[C@H](C(=O)CO)CC[C@@H]12`, “inactive”.
For the molecule `Nc1ncnc2c1ncn2[C@@H]1O[C@@H](COP(=O)(O)CP(=O)(O)OP(=O)(O)O)[C@H](O)[C@@H]1O`, the call was inactive.
In the case of `C[C@@H]1O[C@H]1P(=O)(O)O` it was “inactive”; in that of `C[C@]12CC[C@H](O)CC1=CC[C@@H]1[C@H]2CC[C@]2(C)C(=O)CC[C@H]12`, “inactive”; in that of `COc1cc([C@@H](O)CN)ccc1O`, “inactive”.
In the case of `CC(C)C[C@H](NP(=O)(O)O[C@@H]1O[C@@H](C)[C@@H](O)[C@@H](O)[C@H]1O)C(=O)N[C@@H](Cc1c[nH]c2ccccc12)C(=O)O` it was “inactive”; in that of `O=C(O)[C@H]1[C@H](C(=O)O)[C@H]2CC[C@@H]1O2`, “inactive”.
Take `C[C@@]12CC[C@H]3[C@@H](CC[C@@H]4C[C@H](O)CC[C@]43C)[C@H]1CC[C@H]2O`: the outcome was inactive.
In the case of `COc1ccc2c(c1O)-c1cccc3c1[C@H](C2)N(C)CC3` it was “inactive”; in that of `C[C@@H](Cc1ccc(O)cc1)NC[C@@H](O)c1cc(O)cc(O)c1`, “inactive”; in that of `N[C@H](CCl)C(=O)O`, “inactive”.
For the molecule `CC(=O)OCC1=C(C(=O)[O-])N2C(=O)[C@@H](NC(=O)CCC[C@@H](N)C(=O)[O-])[C@@H]2SC1.[Zn+2]`, the call was inactive.
As for `C#CCN[C@@H](C)Cc1ccccc1`, the result was inactive.
On to `C=CCN1CC[C@]23c4c5ccc(O)c4O[C@@H]2/C(=N/NC(=O)c2ccccc2)CC[C@@]3(O)[C@H]1C5`, for which the molecule was classed as inactive.
In the case of `CC(=O)c1c(O)c(C)c(O)c(Cc2c(O)c3c(c(C(=O)/C=C\c4ccccc4)c2O)OC(C)(C)C=C3)c1O` it was “inactive”; in that of `C[C@@]12CC[C@H]3[C@@H](CC=C4C[C@H](OS(=O)(=O)O)CC[C@]43C)[C@H]1CCC2=O`, “inactive”.
As for `CN1C[C@@H](CS(=O)(=O)N(C)C)C[C@H]2c3cccc4c3c(cn4C)C[C@@H]21`, the molecule was called inactive.
Take `CCn1cnc2c(Nc3cccc(Cl)c3)nc(N[C@@H]3CCCC[C@H]3N)nc21`: the call was inactive.
As for `CO[C@@H]1CC=C2CCN3CCC4=C(CC(=O)OC4)[C@]23C1`, the molecule was called inactive.
In the case of `N[C@H](Cn1ccc(=O)[nH]c1=O)C(=O)O` it was “inactive”; in that of `C[N+]1(C)C2CC(OC(=O)C(CO)c3ccccc3)CC1[C@@H]1O[C@H]21` (some centres undefined), “inactive”; in that of `CC(=O)[C@@H]1CC[C@H]2[C@H]3CC[C@H]4C[C@@H](O)CC[C@]4(C)[C@@H]3CC[C@]12C`, “inactive”.
On to `COC(=O)[C@H](N)CCCN=C(N)N[N+](=O)[O-]`, for which the result was inactive.
In the case of `COc1ccc2c3c1O[C@@H]1C(=O)CC[C@@]4(O)[C@@H](C2)N(CC2CC2)CC[C@]314` it was “inactive”.
In the case of `C[C@@H]1Cc2cc3c(cc2C(c2ccc(N)cc2)=NN1)OCO3` it was “inactive”; in that of `O=C(O)[C@H]1CCN1`, “inactive”.
On to `NC[C@H](O)c1cc(O)c(O)cc1F`, for which the outcome was inactive.
In the case of `COc1cc(C[C@H](C)N)c(OC)cc1I` it was “inactive”; in that of `C[N+]1(C)CCc2cc3c(cc2[C@@H]1[C@@H]1OC(=O)c2c1ccc1c2OCO1)OCO3`, “inactive”; in that of `CCCN1CC[C@@H]2c3cc(O)ccc3CC[C@H]21`, “inactive”.
In the case of `C[C@@]12CC[C@H]3[C@@H](CCC4=C(O)C(=O)CC[C@]43C)[C@H]1CCC2=O`, the result was inactive.
